# Measurements published in PubChem BioAssay (Tox21).
# Results filed as inconclusive are left out. A number with no mark means an inactive call. Activity calls are given as the source filed them. Calls come from the whole dose curve; as a rule, active = well fitted cell-killing curve with a large enough effect in the repeat runs; inconclusive = weak or mixed curves, or effect the other way; inactive = flat fitted curve, though single readings scatter.
# Assay: qHTS assay to identify small molecule antagonists of the estrogen receptor alpha (ER-alpha) signaling pathway using the BG1 cell line in the presence of 0.1 nM 17-beta-estradiol - cell viability counter screen (AID 1259241); note: nearly all actives have a fitted effect of over 40% in size
# Conditions: VM7Luc4E2 (BG1) viability, CellTiter-Fluor protease, 22 h, 0.1 nM estradiol agonist added; series mostly up to 92.4 µM
# Description: National Center for Advancing Translational Sciences [NCATS]
# NIH Chemical Genomics Center [NCGC]
# U.S. Environmental Protection Agency [EPA]
# National Institutes of Environmental Health Sciences [NIEHS]
# National Toxicology Program [NTP]
# U.S. Food and Drug Administration [FDA]
# Estrogen receptor (ER), a member of the nuclear hormone receptor plays an important role in development, metabolic homeostasis and reproduction. Two subtypes of ER, ER-alpha and ER-beta, have similar expression patterns with some uniqueness in both types. Endocrine disrupting chemicals (EDCs) and their interactions with steroid hormone receptors like ER causes disruption of normal endocrine function. Therefore, it is important to understand the effect of environmental chemicals in ER signaling pathway. For identifying ER antagonists, VM7Luc4E2 cell line was used to screen against Tox21 compound libraries.
# VM7Luc4E2 cell line (provided by Denison MS, University of California) endogenously express full-length ER-alpha and is stably transfected with a plasmid containing four estrogen responsive elements (ERE) upstream of a luciferase reporter gene. The current screening for identification of ER-alpha inhibitors against Tox21 compound libraries used lower concentration (0.1 nM) of 17beta-Estradiol as a stimulator. The cytotoxicity of the Tox21 compound libraries against VM7Luc4E2 cell line was tested by measuring live-cell protease activity using CellTiter-Fluor assay in the same wells.
# Tox21 Assay Protocol Summary:
# VM7Luc4E2 cells were cultured in phenol red free assay medium containing 10% charcoal stripped FBS for 5 days prior to the assay. The cells were dispensed at 4,000 cells/well in 4 uL of assay medium into white wall/solid-bottom 1536-well plates (Corning Life Sciences, Corning, NY) using a Multidrop Combi (ThermoFisher Scientific, Waltham, MA) dispenser. After the assay plates were incubated at 37C and 5% CO2 for 24 hr, 23 nL of compounds dissolved in DMSO, positive controls or DMSO only was transferred to the assay plates by a Pintool station (Kalypsys, San Diego, CA). The transfer of compounds was followed by the addition of 1 uL of 0.1 nM (final concentration) agonist (17beta-Estradiol)/assay medium using a Flying Reagent Dispenser (FRD, Aurora Discovery, San Diego, CA). The plates were incubated at 37C and 5% CO2 for 22 hr. For cytotoxicity assay, 1 uL of CellTiter-Fluor reagent (Promega Corporation, Madison, WI) was added to each well using the FRD and after 30 min incubation at 37C and 5% CO2, The fluorescence intensity was measured using ViewLux plate reader (PerkinElmer, Shelton, CT).
# % is set by controls: 0 for no effect and ±100 for the full control effect.
Structure (SMILES),outcome,"activity change, negative = cytotoxicity"
C[C@@H]1CCN(C(=O)[C@H](CCCN=C(N)N)NS(=O)(=O)c2cccc3c2NC[C@H](C)C3)[C@@H](C(=O)O)C1,inactive,
CC(NC(CCc1ccccc1)C(=O)O)C(=O)N1C(=O)N(C)CC1C(=O)O (stereo not given),inactive,
CC(=O)OCC(=O)[C@@]1(O)CCC2C3CCC4=CC(=O)CC[C@]4(C)C3[C@@H](O)C[C@@]21C (stereo not given in full),inactive,
CCCCCCCCCCCCCC=O,,4.83% [at 8.39 µM]
COC(=O)[C@@H](N)Cc1ccc(O)c(O)c1,inactive,
N[C@H](C(=O)O)c1ccc(O)cc1,,8.37% [at 19 µM]
CC(C[N+](C)(C)C)OC(N)=O (stereo not given),inactive,
NC(=O)Nc1ccccc1,inactive,
CC(C)(C)NCCNC(C)(C)C,inactive,
CCCCCCCCCCCCCCCCC,inactive,
CCCCC/C=C\CCC=O,inactive,
OCCCC1CCCCC1,inactive,
Cn1cc(S(C)=O)c(=O)c2ccc(F)cc21 (stereo not given),inactive,
CCCCCCOC(=O)CCCCC(=O)OCCCCCC,inactive,
C1CN(CCOCCN2CCOCC2)CCO1,inactive,
O=Cc1cccc([N+](=O)[O-])c1,inactive,
CN(C(=O)c1c(O)c2ccccc2n(C)c1=O)c1ccccc1,inactive,
Cc1cc(O)cc2c1O[C@](C)(CCC[C@H](C)CCC[C@H](C)CCCC(C)C)CC2,inactive,
CCC=O,inactive,
CCSC(=O)N(CC(C)C)CC(C)C,inactive,

Structure (SMILES),outcome,"activity change, negative = cytotoxicity"
NS(=O)(=O)c1cc(C(=O)O)cc(N2CCCC2)c1Oc1ccccc1,inactive,
CN1CCN(c2cc3c(cc2F)c(=O)c(C(=O)O)cn3-c2ccc(F)cc2)CC1,inactive,
Cc1ccc(C#N)cc1,inactive,
C=CCCCCCCCCC=O,inactive,
CCn1ccnc1CC1COc2ccccc2O1 (stereo not given),inactive,
O=C(CCCN1CCN(c2ccccn2)CC1)c1ccc(F)cc1,inactive,
O=C(c1ccccc1)C1CCCCC1,inactive,
COc1cc(C(=O)N2CCCCCCC2)cc(OC)c1OC,inactive,
Cn1c(N)c(N=O)c(=O)n(C)c1=O,inactive,
COc1nc(N)nc2c1ncn2[C@@H]1O[C@H](CO)[C@@H](O)[C@@H]1O,inactive,
Cc1ccc(Cl)cc1Cl,inactive,
CCOC(=O)c1c(C)n(C)c2ccc(O)cc12,inactive,
CN1N=C(C(N)=O)CCC1=O,inactive,
C[N+](C)(C)CC(O)CC(=O)[O-] (stereo not given),inactive,
Oc1ccc(C2CNCCc3c2cc(O)c(O)c3Cl)cc1 (stereo not given),inactive,
O=C1NC(=O)[C@@]2(CCOc3ccc(F)cc32)N1,inactive,
O=c1n(CCO)c(=O)n(CCO)c(=O)n1CCO,inactive,
CCCCCCCCCCCC,inactive,
Nc1ccc(S(=O)(=O)Nc2ccnn2-c2ccccc2)cc1,,0.0467% [at 19 µM]
Nc1ccccc1S(=O)(=O)O,inactive,
